Consider 39 sequences from the OligoGym collection.
Further: reference of the scale not given here.

The target in one assay is LGALS7B. The experiment in a line: pooled miR-30 sensor sort-seq; sequence = guide strand. Conditions: shRNA.
TTGCTGTTGAAGACCACCTCCG registered a sensor-assay potency score (higher = more potent) of -0.31.

TTGGGAGGAACCAAGCCGCGAA came in with a sensor-assay potency score (higher = more potent) of -0.897.

Take ATTGGGAGGAACCAAGCCGCGA: the sensor-assay potency score (higher = more potent) was -1.73.

In turn, ATGATGAGCACCTCGAAGGGCT showed a sensor-assay potency score (higher = more potent) of -0.649.

Sequence TGAAATGCAGGGCGGCATCGGA came in with a sensor-assay potency score (higher = more potent) of -1.07.

Take TGCTGTTGAAGACCACCTCCGA: the sensor-assay potency score (higher = more potent) was -0.584.

Turning to TGAAGCCGTCGTCTGACGCGAT, the sensor-assay potency score (higher = more potent) was -0.633.

The target of a further assay is LHCGR. Described as above. Conditions: shRNA.
As for TAATCGCAGCTTTTGGTCCAGG, the sensor-assay potency score (higher = more potent) was -1.08.

TTGACAAATGTTTCTCTTGATG came in with a sensor-assay potency score (higher = more potent) of -1.44.

Sequence TAGTCGAGTGAGACCGGCCGTG yielded a sensor-assay potency score (higher = more potent) of -0.508.

Take TTGGTAGCCATTAATTCTGGGT: the sensor-assay potency score (higher = more potent) was -0.032.

Regarding TATAGTTTGAGTGTTACAGATT, the sensor-assay potency score (higher = more potent) is -0.877.

Sequence TTCACTTTCCTTACTGTGCTTT came in with a sensor-assay potency score (higher = more potent) of 0.168.

In the case of TTATTTGATCCAGTGAAGCCAT, the sensor-assay potency score (higher = more potent) is -0.633.

TCCATTGTGCATCTTCTCCAGA showed a sensor-assay potency score (higher = more potent) of -0.921.

Consider TAAGCTGAAAAATCTTTCCTTC, for which the sensor-assay potency score (higher = more potent) is 0.265.

Sequence TTTGGTGGAAGAAATATCCAAG gave a sensor-assay potency score (higher = more potent) of -0.193.

For the sequence TAACTCAGCACATTTGTAGTGT, the sensor-assay potency score (higher = more potent) is 0.247.

Consider TTACTGTGCTTTCACATTGTTT, for which the sensor-assay potency score (higher = more potent) was -1.55.

The target in a further assay is LHFPL3. The assay is described as above. Conditions: shRNA.
Regarding TTAAACAGAACACAGACTTGGT, the sensor-assay potency score (higher = more potent) came to 0.0174.

Regarding TATCTTGTACACAGTGGCCGTG, the sensor-assay potency score (higher = more potent) is -0.302.

Take TTAGTTGTTAACTACTTCCAGA: the sensor-assay potency score (higher = more potent) was -0.755.

On to TACATGTTAACTCTAGAGCATT, for which the sensor-assay potency score (higher = more potent) is -1.25.

TAATCCATGATCACATCTCTTT showed a sensor-assay potency score (higher = more potent) of -0.691.

As for TAAAATAGGAATGTGGTCCTAA, the sensor-assay potency score (higher = more potent) is 0.497.

In turn, ATATCTTGTACACAGTGGCCGT registered a sensor-assay potency score (higher = more potent) of -1.29.

For the sequence TTAGCTTGTGTTCATTCTCAGG, the sensor-assay potency score (higher = more potent) is -1.28.

TTTTACTTCATCTGAGTCCCAG returned a sensor-assay potency score (higher = more potent) of 0.0126.

Sequence TTTACTTCATCTGAGTCCCAGC returned a sensor-assay potency score (higher = more potent) of -0.606.

On to TACTTGTCTGTCTTTTCTCCAC, for which the sensor-assay potency score (higher = more potent) was -0.0892.

For the sequence TAGCCTATAATATTACACGTGA, the sensor-assay potency score (higher = more potent) was -0.577.

Another assay has as its target LHFPL4. Described as above. Conditions: shRNA.
TGGATGAAGACCACCACGTTGA: the sensor-assay potency score (higher = more potent) was -0.905.

Sequence AAATCTTTGTTCTCCGGCTTGA gave a sensor-assay potency score (higher = more potent) of -0.165.

Sequence AAGTCGGTGAAGGAGCCCCGGC yielded a sensor-assay potency score (higher = more potent) of -1.53.

Turning to TTCCGCATGTAGTGCTCGTGGT, the sensor-assay potency score (higher = more potent) was -0.829.

As for TAGTGCTCGTGGTAGAGCTTGG, the sensor-assay potency score (higher = more potent) was -0.315.

Turning to TCCGCATGTAGTGCTCGTGGTA, the sensor-assay potency score (higher = more potent) is -1.39.

As to TTGTAGACCGTAGCCGTGTTGC, the sensor-assay potency score (higher = more potent) was -0.989.

Consider TAGACCGTAGCCGTGTTGCAGA, for which the sensor-assay potency score (higher = more potent) was -0.559.
